# Data from PubChem BioAssay (Tox21).
# Records with an inconclusive call do not appear. Where a call stands in place of a potency, no number is given. Activity calls are given as the source filed them. Unless noted, calls come from the whole dose curve. Bridge positions count the residues as written; N and C are the ends. Square brackets hold non-standard residues; d marks the D form. Peptide text beside a SMILES is read from it. hArg = N=C(N)NCCCC[C@H](N)C(=O)O; Mpa = O=C(O)CCS
# How the values were obtained:
# [1] = Nuclear factor erythroid 2-related factor 2/antioxidant responsive element (Nrf2/ARE) small molecule agonists: qHTS cell viability counter screen in human keratinocytes (AID 1919968; active = well fitted curve in the direction sought with a large enough effect in the repeat runs; an effect the other way counts as inactive or inconclusive; note: nearly all actives have a fitted effect of over 55% in size; note: potency is the fitted concentration of half-maximal effect)
# How it was run: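 Cells of the KeratinoSens line were plated at 1,500 per well and left for 5 h before compound transfer from DMSO stocks. After a 23 h incubation (37 C, 5% CO2), CellTiter-Fluor was added. Signal was taken as fluorescence intensity 1 h later.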
# [2] = target: KiSS-1 receptor (Homo sapiens) (UniProt Q969F8); assay: Human kisspeptin (KISS1R) small molecule agonists, calcium flux assay in KISS1R-HEK293 cells (AID 1920064; active = well fitted curve in the direction sought with a large enough effect in the repeat runs; an effect the other way counts as inactive or inconclusive)
# Sequence of KiSS-1 receptor (Homo sapiens) (Q969F8 whole entry, looked up): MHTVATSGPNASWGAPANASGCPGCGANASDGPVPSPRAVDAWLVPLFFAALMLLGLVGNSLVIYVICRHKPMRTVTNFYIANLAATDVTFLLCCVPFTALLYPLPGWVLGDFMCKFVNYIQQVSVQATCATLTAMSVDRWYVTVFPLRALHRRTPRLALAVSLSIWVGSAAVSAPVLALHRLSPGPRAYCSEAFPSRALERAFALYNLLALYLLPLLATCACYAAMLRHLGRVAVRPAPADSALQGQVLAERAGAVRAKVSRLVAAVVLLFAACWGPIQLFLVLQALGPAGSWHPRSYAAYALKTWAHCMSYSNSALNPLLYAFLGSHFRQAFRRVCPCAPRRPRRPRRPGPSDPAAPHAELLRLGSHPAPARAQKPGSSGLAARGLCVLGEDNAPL
# How it was run: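 Cell line: HEK293, stable human KISS1R. Dye loading 1 h at 37 C after 18 h culture. Read: kinetic fluorescence, 480/540 nm, 3 min at 1 s intervals.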
# [3] = G protein-coupled receptor (GPCR) small molecule agonists, calcium flux assay: HEK293 wild type cell line counter screen (AID 1920065)
# How it was run: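 Tox21 10K compounds, 15 concentrations each in triplicate, pin-transferred in DMSO onto dye-loaded cells; kinetic read at 480/540 nm for 3 min, 1 s intervals.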
# [4] = p53 small molecule agonists, cell-based qHTS assay with human liver microsomes (AID 1963577);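 note: p53 response element beta-lactamase reporter cells with liver microsomes plus NADPH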
# How it was run: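 16 h, 37 C exposure of p53RE-bla cells to compounds with human liver microsomes and NADPH (0.5 mg/mL final each); detection via LiveBLAzer mixture, 2 h dark at room temperature.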
# [5] = p53 small molecule agonists, cell-based qHTS assay with rat liver microsomes (AID 1963578)
# How it was run: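 With rat liver microsomes and NADPH present (0.5 mg/mL final each), p53RE-bla cells are treated with compound for 16 h at 37 C. LiveBLAzer detection mixture is then applied for 2 h at room temperature in the dark.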
# [6] = p53 small molecule agonists, cell-based qHTS assay with human liver microsomes: qHTS cell viability counter screen (AID 1963579); note: nearly all actives have a fitted effect of over 45% in size
# How it was run: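 In this multiplexed counter screen, the reporter plates were subsequently treated with CellTiter-Glo so that cell viability, reflected by luminescence, could be recorded for p53RE-bla cells dosed 16 h with compounds under microsomal activation (HLM and NADPH).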
# [7] = p53 small molecule agonists, cell-based qHTS assay with rat liver microsomes: qHTS cell viability counter screen (AID 1963580); note: nearly all actives have a fitted effect of over 45% in size
# How it was run: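 Rat liver microsome (0.5 mg/mL final) and NADPH (0.5 mg/mL final) co-incubation with compounds for 16 h at 37 C on HCT-116 p53RE-bla cells; cytotoxicity taken from intracellular ATP luminescence.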
# [8] = p53 small molecule agonists, cell-based qHTS assay: qHTS cell viability counter screen (AID 1963581); note: nearly all actives have a fitted effect of over 45% in size
# How it was run: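 ATP content measured by luminescence in HCT-116 p53RE-bla cells treated 16 h at 37 C, same wells as the reporter screen.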
# [9] = p53 small molecule agonists, cell-based qHTS assay (AID 1963582; active = well fitted activation curve with a large enough effect in the signal ratio in the repeat runs, not every such curve was filed as active; the % refers to the signal ratio)
# How it was run: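 16 h compound exposure (37 C) of p53 response element–bla cells, preceded by 5 h recovery at 37 C/5% CO2; read-out via LiveBLAzer B/G FRET substrate, 2 h RT, fluorescence intensity.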
# [10] = target: 5-hydroxytryptamine receptor 2A (Homo sapiens) (UniProt P28223); assay: 5-hydroxytryptamine receptor 2A (HTR2A) small molecule antagonists, cell-based qHTS assay (AID 1963586); note: nearly all actives have a fitted effect of over 45% in size
# Sequence of 5-hydroxytryptamine receptor 2A (Homo sapiens) (P28223 whole entry, looked up): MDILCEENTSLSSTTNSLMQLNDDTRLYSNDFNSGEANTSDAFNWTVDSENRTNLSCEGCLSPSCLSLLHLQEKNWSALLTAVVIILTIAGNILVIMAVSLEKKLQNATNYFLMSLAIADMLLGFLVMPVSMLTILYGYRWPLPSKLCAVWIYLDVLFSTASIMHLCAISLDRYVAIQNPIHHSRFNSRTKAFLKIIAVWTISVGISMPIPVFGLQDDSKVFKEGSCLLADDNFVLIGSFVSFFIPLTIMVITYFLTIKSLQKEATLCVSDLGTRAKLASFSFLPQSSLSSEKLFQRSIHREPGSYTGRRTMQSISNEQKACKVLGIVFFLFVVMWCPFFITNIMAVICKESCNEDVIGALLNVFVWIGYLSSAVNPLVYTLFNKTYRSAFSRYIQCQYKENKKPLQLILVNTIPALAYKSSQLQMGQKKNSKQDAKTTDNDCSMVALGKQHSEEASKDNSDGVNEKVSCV
# How it was run: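 CHO cells stably expressing human HTR2A were plated for 18 h at 37 C, then loaded with calcium dye for 1 h. Compounds were preincubated 5 min at room temperature before DOI (4 nM solution) was added. Kinetic fluorescence was read for 3 min.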
# [11] = target: Muscarinic acetylcholine receptor M1 (Homo sapiens) (UniProt P11229); assay: Cholinergic receptor muscarinic 1 (CHRM1) small molecule antagonists, cell-based qHTS assay (AID 1963588); note: nearly all actives have a fitted effect of over 40% in size; note: potency is the fitted concentration of half-maximal effect
# Sequence of Muscarinic acetylcholine receptor M1 (Homo sapiens) (P11229 whole entry, looked up): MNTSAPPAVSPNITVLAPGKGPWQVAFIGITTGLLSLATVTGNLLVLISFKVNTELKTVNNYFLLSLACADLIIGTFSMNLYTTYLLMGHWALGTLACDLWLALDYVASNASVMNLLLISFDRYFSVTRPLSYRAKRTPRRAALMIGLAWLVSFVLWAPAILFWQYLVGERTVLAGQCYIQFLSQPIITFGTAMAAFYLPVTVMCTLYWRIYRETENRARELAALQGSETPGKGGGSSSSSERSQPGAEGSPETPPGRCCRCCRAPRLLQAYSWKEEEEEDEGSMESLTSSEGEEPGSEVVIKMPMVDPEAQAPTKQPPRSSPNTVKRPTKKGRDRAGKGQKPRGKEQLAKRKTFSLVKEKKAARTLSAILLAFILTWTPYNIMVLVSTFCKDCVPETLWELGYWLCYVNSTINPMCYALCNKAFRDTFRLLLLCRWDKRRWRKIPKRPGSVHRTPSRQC
# How it was run: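 Compounds were tested at 15 concentrations in three independent runs. Dye-loaded CHRM1-CHO cells were exposed 5 min at room temperature before stimulation by acetylcholine added at 50nM. Intracellular calcium was read kinetically on FDSS for 3 min.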
# [12] = target: Muscarinic acetylcholine receptor M1 (Homo sapiens) (UniProt P11229); assay: Cholinergic receptor muscarinic 1 (CHRM1) small molecule agonists, cell-based qHTS assay (AID 1963589); note: nearly all actives have a fitted effect of over 35% in size
# How it was run: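 Homogeneous fluorescence calcium flux, agonist mode. Human M1-expressing CHO cells; compound dosed at 15 concentrations, three independent runs; signal sampled every 1 sec.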
# [13] = cAMP Responsive Elements (CRE) small molecule agonists, cell-based qHTS assay (AID 1963590)
# How it was run: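 HEK 293T cells stably bearing CRE-bla were plated at 2,000 cells per well and rested 18 h. Compounds, positive controls or DMSO were added for 3 h at 37 C. LiveBLAzer B/G substrate was then loaded for 2 h at room temperature.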
# [14] = cAMP Responsive Elements (CRE) small molecule antagonists, cell-based qHTS assay (AID 1963591; active = well fitted inhibition curve with a large enough effect in the signal ratio in the repeat runs, not every such curve was filed as active; the % refers to the signal ratio)
# How it was run: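 First, CRE-bla HEK293T cells settled 18 h at 37 C. Next, compound and 0.25 uM final NKH477 were applied for 3 h. Last, LiveBLAzer B/G substrate was loaded for 2 h at room temperature.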
# [15] = target: Beta-2 adrenergic receptor (Homo sapiens) (UniProt P07550); assay: Adrenergic beta2 receptor (ADRB2) small molecule antagonists, cell-based qHTS assay (AID 1963592); note: series mostly up to about 92 µM; nearly all actives have a fitted effect of over 50% in size
# Sequence of Beta-2 adrenergic receptor (Homo sapiens) (P07550 whole entry, looked up): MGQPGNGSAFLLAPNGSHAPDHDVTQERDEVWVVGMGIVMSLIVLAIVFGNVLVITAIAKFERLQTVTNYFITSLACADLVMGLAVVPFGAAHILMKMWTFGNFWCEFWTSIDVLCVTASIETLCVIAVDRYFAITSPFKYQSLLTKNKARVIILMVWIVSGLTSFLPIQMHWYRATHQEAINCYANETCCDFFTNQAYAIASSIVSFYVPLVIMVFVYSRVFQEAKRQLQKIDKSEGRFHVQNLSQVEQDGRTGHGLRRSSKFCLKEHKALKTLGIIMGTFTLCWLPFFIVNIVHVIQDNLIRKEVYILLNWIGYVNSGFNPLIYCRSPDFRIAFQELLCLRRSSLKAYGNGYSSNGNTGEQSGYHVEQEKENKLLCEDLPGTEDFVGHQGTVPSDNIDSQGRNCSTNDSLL
# How it was run: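 Assay format: CHO-ADRB2 cells, 18-20hr seeding at 37C/5% CO2, then compound plus 1nM isoproterenol agonist mix for 0.5hr RT. Homogeneous time-resolved fluorescence cAMP detection after 1hr, expressed as 665/615 nm ratio.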
# [16] = target: Beta-2 adrenergic receptor (Homo sapiens) (UniProt P07550); assay: Adrenergic beta2 receptor (ADRB2) small molecule agonists, cell-based qHTS assay (AID 1963593);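 note: CHO cells stably overexpressing human ADRB2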
# How it was run: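 CHO cells stably over-expressing ADRB2 were plated overnight at 37C, then dosed with compounds plus a stimulation mix containing 100uM IBMX and 25uM Ro-20-1724 for 0.5hr at room temperature. cAMP was measured by HTRF competition, 1hr.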
# [17] = target: D(2) dopamine receptor (Homo sapiens) (UniProt P14416); assay: Dopamine D2 receptor (DRD2) small molecule agonists, cell-based qHTS assay (AID 1963594); note: nearly all actives have a fitted effect of over 35% in size
# Sequence of D(2) dopamine receptor (Homo sapiens) (P14416 whole entry, looked up): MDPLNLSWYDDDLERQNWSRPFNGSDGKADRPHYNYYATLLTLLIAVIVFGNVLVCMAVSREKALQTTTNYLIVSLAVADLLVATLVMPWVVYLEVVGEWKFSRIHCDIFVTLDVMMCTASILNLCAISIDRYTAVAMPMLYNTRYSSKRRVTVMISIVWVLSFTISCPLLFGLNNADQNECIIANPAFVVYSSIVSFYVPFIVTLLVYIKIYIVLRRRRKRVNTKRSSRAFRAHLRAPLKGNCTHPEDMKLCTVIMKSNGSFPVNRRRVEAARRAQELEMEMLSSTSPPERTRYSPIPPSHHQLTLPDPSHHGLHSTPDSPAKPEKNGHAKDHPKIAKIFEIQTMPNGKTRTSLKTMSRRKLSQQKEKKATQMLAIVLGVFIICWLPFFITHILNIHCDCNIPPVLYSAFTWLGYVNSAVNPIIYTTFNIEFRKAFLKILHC
# How it was run: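 cAMP accumulation in DRD2-HEK293 cells measured by HTRF after 1 h detection; compounds added 10 min before NKH477 (200nM […]) forskolin-analogue stimulation, 30 min at room temperature, with Ro20-1724 present at 0.1 mM final.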
# [18] = target: 5-hydroxytryptamine receptor 2A (Homo sapiens) (UniProt P28223); assay: 5-hydroxytryptamine receptor 2A (HTR2A) small molecule agonists, cell-based qHTS assay (AID 1963587); note: nearly all actives have a fitted effect of over 30% in size
# How it was run: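 Kinetic calcium-flux fluorescence (2 min, 1 sec intervals) after compound addition in agonist mode. HTR2A-CHO cells were cultured 18 h, then dye-loaded 1 h at 37 C.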
# [19] = target: D(2) dopamine receptor (Homo sapiens) (UniProt P14416); assay: Dopamine D2 receptor (DRD2) small molecule antagonists, cell-based qHTS assay (AID 1963595; active = well fitted inhibition curve with a large enough effect in the signal ratio in the repeat runs, with a control signal flat; the % refers to the signal ratio)
# How it was run: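 Human DRD2 antagonist qHTS measuring cAMP by HTRF. The cells are exposed to compound for 10 min, then to NKH477 (200 nM) and quinpirole (12 nM) for 30 min at RT, with Ro20-1724 (0.1 mM) present throughout.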
Structure (SMILES),Potency [1],Potency [2],Potency [3],Potency [4],Potency [5],Potency [6],Potency [7],Potency [8],Potency [9],Potency [10],Potency [11],Potency [12],Potency [13],Potency [14],Potency [15],Potency [16],Potency [17],Potency [18],Potency [19]
CCOB(OCC)OCC,inactive,inactive,inactive,inactive,inactive,inactive,inactive,inactive,inactive,inactive,inactive,inactive,inactive,inactive,inactive,inactive,inactive,,
NC(=O)Nc1nc2ccccc2[nH]1,inactive,inactive,inactive,,inactive,inactive,inactive,inactive,inactive,inactive,inactive,inactive,inactive,inactive,inactive,,inactive,inactive,inactive
CCOC(=O)CC(=O)C(=O)OCC,inactive,inactive,inactive,inactive,inactive,inactive,inactive,inactive,inactive,inactive,inactive,inactive,inactive,inactive,inactive,,inactive,inactive,inactive
CCCCc1cc2ccccc2c(OCCN(C)C)n1,inactive,inactive,inactive,inactive,inactive,,inactive,,inactive,inactive,,inactive,inactive,inactive,,,,inactive,inactive
C=C(C)C(=O)OCCCCCCCCCC,inactive,inactive,inactive,,,,inactive,inactive,,inactive,42.4 µM (active),inactive,inactive,inactive,,inactive,inactive,inactive,inactive
CC(=O)N1CCN(c2ccc(OC[C@H]3CO[C@](Cn4ccnc4)(c4ccc(Cl)cc4Cl)O3)cc2)CC1,54.5 µM (active),inactive,inactive,,inactive,,,,,,,,,,inactive,,,,
O=C(O)c1ccccc1C(=O)OCc1ccccc1,inactive,inactive,inactive,inactive,inactive,inactive,inactive,inactive,inactive,inactive,inactive,inactive,,inactive,inactive,,inactive,inactive,
CCCCOCCOC(=O)COc1nc(Cl)c(Cl)cc1Cl,inactive,,inactive,inactive,inactive,inactive,inactive,,inactive,,,,inactive,inactive,inactive,,,,
O=c1[nH]c(=O)n([C@H]2C[C@H](O)[C@@H](CO)O2)cc1C(F)(F)F,inactive,inactive,inactive,,,inactive,inactive,inactive,,inactive,inactive,inactive,,inactive,inactive,inactive,inactive,inactive,inactive
CCCCCCOc1ccccc1C(N)=O,inactive,inactive,inactive,inactive,inactive,inactive,inactive,inactive,,inactive,,inactive,inactive,inactive,inactive,,inactive,,inactive
CCCCCCCCCCOC(=O)c1ccccc1C(=O)OCCCCCCCC,inactive,inactive,inactive,inactive,inactive,inactive,inactive,inactive,inactive,inactive,inactive,inactive,inactive,inactive,inactive,,inactive,,inactive
CCOC(=O)C(C)Oc1ccc(Oc2nc3ccc(Cl)cc3o2)cc1 (centres undefined),inactive,inactive,inactive,inactive,inactive,inactive,inactive,inactive,inactive,inactive,,inactive,,inactive,inactive,inactive,inactive,inactive,inactive
C[C@@]12CCC[C@H]1[C@@H]1CC[C@H]3C[C@@H](O)CC[C@]3(C)[C@H]1CC2,inactive,inactive,,inactive,inactive,,,,inactive,inactive,inactive,inactive,inactive,inactive,,inactive,inactive,inactive,inactive
C/C(CC(C)C)=N\O,inactive,inactive,inactive,inactive,inactive,inactive,,inactive,inactive,inactive,inactive,inactive,,inactive,inactive,inactive,inactive,inactive,inactive
CC1(C)CCC(C)(C)c2cc(C(=O)Nc3ccc(C(=O)O)cc3)ccc21,inactive,inactive,inactive,inactive,inactive,,,,,,,inactive,,,inactive,,inactive,,inactive
NC(=O)[C@@H]1CSSCCC(=O)N[C@@H](CCCCN=C(N)N)C(=O)NCC(=O)N[C@@H](CC(=O)O)C(=O)N[C@@H](Cc2c[nH]c3ccccc23)C(=O)N2CCC[C@H]2C(=O)N1 ([Mpa][hArg]GDWPC-NH2; disulfide 1-7),inactive,inactive,,inactive,,inactive,inactive,inactive,inactive,,,,,,inactive,inactive,inactive,,inactive
CC(C)C1CCC(C(=O)N[C@H](Cc2ccccc2)C(=O)O)CC1 (some centres undefined),inactive,inactive,inactive,,,inactive,inactive,inactive,,,,,inactive,inactive,,,inactive,,inactive
C=C(C)C(=O)OCCOCCOCCOCCOC(=O)C(=C)C,inactive,inactive,inactive,inactive,,inactive,inactive,inactive,inactive,inactive,,,,,inactive,inactive,inactive,inactive,inactive
